# From article PMC4336329 (PLoS ONE, 2015)
# Among all 310,000 compounds or so, about 14,000 (4.5%) showed an effect of 50% or more. Effects have a minus sign here. The entries come from a sample that favours strong results as a whole.
# Biological target: human ether-à-go-go-related gene (hERG) potassium channel (human, UniProt Q12809)
# Experiment: primary screen, population patch clamp on CHO cells stably expressing hERG; higher = less effect of the substance
# 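Also: peak tail current of the secondary pulse compared with the same well before compound.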
# Sequence of human ether-à-go-go-related gene (hERG) potassium channel (Q12809 whole entry, looked up): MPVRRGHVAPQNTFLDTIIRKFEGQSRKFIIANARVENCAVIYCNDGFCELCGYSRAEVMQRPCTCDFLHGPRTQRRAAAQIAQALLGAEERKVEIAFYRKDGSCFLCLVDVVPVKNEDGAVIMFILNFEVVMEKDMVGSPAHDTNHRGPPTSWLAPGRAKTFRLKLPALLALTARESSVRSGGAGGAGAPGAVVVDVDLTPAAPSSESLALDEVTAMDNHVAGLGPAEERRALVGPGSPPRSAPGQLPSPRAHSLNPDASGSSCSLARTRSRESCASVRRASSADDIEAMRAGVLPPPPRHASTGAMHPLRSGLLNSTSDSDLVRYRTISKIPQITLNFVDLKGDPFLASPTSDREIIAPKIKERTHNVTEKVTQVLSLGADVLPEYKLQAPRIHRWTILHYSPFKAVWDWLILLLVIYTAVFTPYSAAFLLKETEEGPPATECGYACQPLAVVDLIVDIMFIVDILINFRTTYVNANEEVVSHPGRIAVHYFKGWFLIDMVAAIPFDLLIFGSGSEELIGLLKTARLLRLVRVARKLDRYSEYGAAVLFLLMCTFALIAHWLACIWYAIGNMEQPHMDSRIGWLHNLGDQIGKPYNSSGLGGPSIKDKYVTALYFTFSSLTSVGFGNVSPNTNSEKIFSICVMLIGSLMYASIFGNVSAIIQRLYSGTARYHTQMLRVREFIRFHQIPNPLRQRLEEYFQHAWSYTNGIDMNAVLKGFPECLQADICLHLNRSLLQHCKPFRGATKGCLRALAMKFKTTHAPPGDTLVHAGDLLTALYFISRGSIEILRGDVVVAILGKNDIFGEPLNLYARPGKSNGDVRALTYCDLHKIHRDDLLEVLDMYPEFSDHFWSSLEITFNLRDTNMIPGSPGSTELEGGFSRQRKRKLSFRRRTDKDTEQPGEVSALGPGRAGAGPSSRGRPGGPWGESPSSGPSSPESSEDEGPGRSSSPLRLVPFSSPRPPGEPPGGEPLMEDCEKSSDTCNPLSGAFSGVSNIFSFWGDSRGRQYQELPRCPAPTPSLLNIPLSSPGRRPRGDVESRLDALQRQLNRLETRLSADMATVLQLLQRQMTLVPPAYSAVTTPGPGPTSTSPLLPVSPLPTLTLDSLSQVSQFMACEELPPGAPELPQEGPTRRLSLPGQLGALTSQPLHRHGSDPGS
row,SMILES,"hERG current change (%, negative = inhibition) at 10uM [%]"
1,Br.CCn1c2c(c(=N)c3c1CCC3)CCC2,0.642
2,O=C(NCc1ccco1)c1ccc(COCC(F)(F)C(F)F)cc1,-13.6
3,CN(CCOc1ccccc1)C(=S)Nc1ccc(OC(F)F)cc1,-55.2
4,Cc1nc2sc(C)c(C)c2c(=O)[nH]1,13.7
5,O=c1cc(-c2ccc(O)cc2)oc2cc(O)cc(O)c12,-2.23
6,CN(C)S(=O)(=O)c1cccc(NC(=O)c2cccc(S(=O)(=O)N3CCCCC3)c2)c1,-27.9
7,Cc1ccc(NC(=O)CSc2nnc(C3CC3)n2CC2CCCO2)cc1C (centres unmarked),-24
8,O=C(Cc1ccc(S(=O)(=O)N2CCOCC2)s1)N1CCN(c2ccc(C(F)(F)F)cc2[N+](=O)[O-])CC1,-54.8
9,Cc1cc(N)n(Cc2cccs2)n1,-2.95
10,O=C(CSc1nnnn1C1CCCCC1)Nc1cccc(NC(=O)c2ccco2)c1,-27.8
11,Cc1ccc(Nc2c3c(nc4ccccc24)CCC3)cc1.Cl,-78.8
12,CCCNc1ncnc2sc(C)c(C)c12,-1.05
13,N#Cc1nc(Cc2ccccc2)oc1N1CCC(Cc2ccccc2)CC1,24.5
14,CCOc1ccc(OCCC(=O)NNC(=O)c2nn(C)c(=O)c3ccccc23)cc1,-13.1
15,Cc1ccc2c(C(=O)CN3CCN(C4CCCCC4)CC3)c(C)[nH]c2c1,-55.1
16,Cc1ccc(C(=O)NCCc2ccccc2)cc1,-1.2
17,CCO[C@@H]1OC(C(=O)N2CCN(Cc3ccc4c(c3)OCO4)CC2)=C[C@H](C2CCCCC2)[C@H]1CCCO,-17.8
18,COC(=O)c1ccc(N2CCN(C)CC2)c(NC(=O)COc2ccccc2)c1,-43.9
19,CCOc1ccc(/C=C2\SC(=S)N(CCCC(=O)NCCCN3CCOCC3)C2=O)cc1,-4.5

row,SMILES,"hERG current change (%, negative = inhibition) at 10uM [%]"
1,CC(C)N(C(=O)Cn1c(SCC(=O)Nc2nccs2)nc2ccccc21)C(C)C,12.6
2,CCN1C(=O)c2cccc3c(NC(=O)c4ccccc4)ccc1c23,9.37
3,O=C(/C=C/c1ccc([N+](=O)[O-])cc1)Nc1cccnc1,-62.7
4,CN(C)c1ccc(C(CNS(=O)(=O)c2ccc([N+](=O)[O-])cc2)N2CCCC2)cc1 (centres unmarked),-47.2
5,CCOc1ccc(CN(C)C(=O)c2ccc(NC(=O)CC3SC(N4CCCC4)=NC3=O)cc2)cc1 (centres unmarked),7.53
6,CCN1CCN(C(=O)C(NS(=O)(=O)c2ccc3nc(C)sc3c2)C(C)C)CC1 (centres unmarked),0.194
7,O=C(CC1SC(=O)N(Cc2ccc(Cl)cc2)C1=O)Nc1nccs1 (centres unmarked),-4.51
8,Cc1nnc(SCc2ccc(Cl)cc2)n1CC1CCCO1 (centres unmarked),-3.26
9,COc1ccc(NC(=O)CCCn2c(=O)c3sccc3n(Cc3cccc(C)c3)c2=O)cc1,12.7
10,CCOc1ccc(N2C(=O)CC(N3CCN(C(=O)c4ccco4)CC3)C2=O)cc1 (centres unmarked),-9.91
11,S=C(NCc1ccc2c(c1)OCO2)NC1CCN(Cc2ccccc2)CC1,20.6
12,O=C(COc1ccc(Cl)cc1)NCc1ccccc1,-10.4
13,O=C(Nc1ccncc1)c1cccc(S(=O)(=O)N2CCOCC2)c1,-58.4
14,CC1CCN(C(c2cc3cc4c(cc3[nH]c2=O)OCO4)c2nnnn2CC2CCCO2)CC1 (centres unmarked),-3.99
15,Cc1cccn2c(=O)c3cc(C(=O)NCCN4CCOCC4)c(=N)n(CCc4ccccc4)c3nc12,-75
16,COc1ccc(Cl)cc1NC(=O)Nc1cc(C)on1,0.43
17,CCN1CCN(c2ccc(S(=O)(=O)N3CCCCC3)cc2NC(=O)/C=C/c2ccc(OC)c(OC)c2)CC1,-31.4
18,O=S(=O)(c1cnc[nH]1)N1CCN(c2ccc(F)cc2)CC1,-3
19,Cc1ccc(OCCNCC(O)COc2ccccc2)cc1.O=C(O)C(=O)O (centres unmarked),-44.2

row,SMILES,"hERG current change (%, negative = inhibition) at 10uM [%]"
1,COc1ccc(NC(=O)CSc2nnc(-c3ccccc3)n2N)cc1,-4.04
2,Cc1ccc(C(=O)N2CCCCC2)cc1S(=O)(=O)N1CCCC1,5.55
3,COc1cc(SC)ccc1C(=O)N(CC(=O)Nc1ccccc1Br)Cc1ccco1,-10.4
4,COc1cc(/C=C(\C#N)c2nc3ccccc3[nH]2)cc(Br)c1OCc1ccccc1,0.571
5,NC(=O)c1ccc2c(c1)OCCO2,6.04
6,CN(C)CCCNc1cc(-c2ccccc2)nc2cc(-c3cccc(F)c3)nn12,-15.9
7,COc1cc(C(=O)NCCOc2ccc(F)cc2)c(Br)c(OC)c1OC,3.42
8,Cc1cc2c(C)nc(N/N=C/c3ccc(F)cc3)nc2o1,-52.7
9,OCCC1CN(CCCc2ccccc2)CCN1Cc1ccccc1 (centres unmarked),-64
10,CCOc1ccc(C(=O)Nc2ccc3c(c2)OCCO3)cc1,-1.74
11,CCC(=O)Nc1cc(-c2nn(CC(=O)N3CCCCC3)c(=O)c3ccccc23)ccc1N1CCOCC1,3.05
12,O=C(CN1CCOCC1)NCC(=O)Nc1ccc(Br)cc1C(=O)c1ccccc1,-37.1
13,O=C(Cn1nc(-c2ccccc2F)ccc1=O)NCc1ccc2c(c1)OCO2,-36.9
14,CN(CC(=O)NNC(=O)CNC(=O)c1ccccc1Cl)S(=O)(=O)c1ccc(Cl)cc1,9.57
15,CC(C)Cn1c(=O)c2c(nc3n2CC(C)CN3Cc2ccccc2)n(C)c1=O (centres unmarked),-83.3
16,O=C(CCCNC(=O)c1ccc(Cl)cc1)Nc1ccc(F)c(S(=O)(=O)N2CCOCC2)c1,-33.6
17,Cl.c1ccc(CN2CCN(c3nc(NCc4ccco4)c4ccccc4n3)CC2)cc1,-68.3
18,Cc1cc(Cl)c2oc(C(=O)N3CCN(c4ccncc4)CC3)c(C)c2c1,-75.9
